# Data reported in publication PMC5540273 (PLoS ONE, 2017).
# System: KIT
# Details: concentration: 1 μM, replicates: in singlicate; n = 1
# 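Note: KINOMEscan kinase panel screen.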
row,Structure (SMILES),%Inh [%]
1,COc1cccc(NC(=O)Nc2ccc(C)c(-c3ccc(C(=O)Nc4ccncc4)cc3)c2)c1 [GSK1398474],99.8
2,CS(=O)(=O)Cc1ccc(Nc2nccc(-c3c(-c4cccc(NC(=O)C5CCCCC5)c4)nn4ncccc34)n2)cc1 [GSK350559],88
3,COc1ccc(Nc2nccc(-c3ccc(NC(=O)c4cc5cc(F)ccc5[nH]4)cc3)n2)cc1 [GSK1229496],11
4,Cc1cccc2c(-c3ccncn3)c(-c3ccc(F)cc3)nn12 [GW515532],6
5,NS(=O)(=O)c1cccc(N/C=C2\C(=O)Nc3ccc(S(=O)(=O)Cc4c(Cl)cccc4Cl)cc32)c1 [GSK398099],15
6,O=C(Nc1n[nH]c2nc(-c3ccco3)c(Br)cc12)C1CCN(Cc2ccccc2)C1.O=C(O)[C@H](O)[C@@H](O)C(=O)O (stereo not drawn) [SB-742034],22
7,COc1ccc(-c2coc3ccc(-c4nnc(C)o4)cc23)cc1,1
8,O=c1cc(N2CCOCC2)nc2n(Cc3ccccc3F)ccn12 [GSK2297428],7
9,COC(=O)c1cccc(NC(=O)NC2CCN(c3ccnc(Nc4ccc(F)cc4)n3)C2)c1 (stereo not drawn) [GSK1379725],44
10,Cc1c(Cn2c(C)c(C)n3c(=O)cc(N4CCOCC4)nc23)cccc1C(F)(F)F [GSK2328680],9
11,CNC(=O)c1ccc(C)c(-n2c(C)cc(OCc3ccc(F)cc3F)c(Br)c2=O)c1,0
12,COc1ccc(Nc2nccc(N3CCC(NC(=O)c4cc5ccccc5s4)C3)n2)cc1 (stereo not drawn) [GSK1379738],7
13,CC(=O)c1cccc(NC(=O)NC2CCN(c3ccnc(Nc4ccc(F)cc4)n3)C2)c1 (stereo not drawn) [GSK1379710],49
14,O=C1NC(=O)C(c2ccc(Cl)cc2)=C1Nc1cccc(Cl)c1 [SB-317651],0
15,Cc1ccc(NC(=O)Nc2ccccc2F)cc1-c1ccc(C(=O)Nc2ccncc2)cc1 [GSK1398477],99.6
16,Cc1ccc(NC(=O)c2ccc(Cl)cc2)cc1-c1ccc(C(=O)Nc2ccncc2)cc1 [GSK1398467],99.4
17,Cc1ccccc1-c1cc(-c2c[nH]nc2-c2ccccn2)ccn1 [GW680061],39
18,CC[C@@H]1CO[C@H](C(=O)Nc2ccccc2)CN1c1cc(-c2ccc3c(N)n[nH]c3c2)nc(NC)n1 [GSK2376236],17

row,Structure (SMILES),%Inh [%]
1,COc1ccc(CSc2nnc(-c3ccc4ncsc4c3)o2)cc1C(F)(F)F,18
2,Cc1ccc(-c2nc(Nc3ccncc3)c3ccccc3n2)s1 [GSK189015],22
3,Cc1ccccc1Cn1ccn2c(=O)cc(N3CCOCC3)nc12 [GSK2269905],14
4,CS(=O)(=O)CCNCc1nc(-c2ccc3ncnc(Nc4ccc5c(cnn5Cc5ccccc5)c4)c3c2)cs1.Cl.Cl [GW569716],6
5,Cc1nccc(-c2c(-c3ccc(F)cc3)ncn2CCCN2CCOCC2)n1.Cl [SB-282975],0
6,Cn1cncc1C(=O)NC1CCN(c2ccnc(Nc3ccc(F)cc3)n2)C1 (stereo not drawn) [GSK1379717],17
7,CN1c2ccc(-c3ccc(C(N)=O)cc3)cc2-c2[nH]ncc2S1(=O)=O,0
8,CC(C)c1cc(-c2ccc3c(N)n[nH]c3c2)nc(N)n1 [GSK2250882],9
9,O=C(Nc1n[nH]c2nc(-c3cccs3)c(Br)cc12)C1CC1 [SB-735297],5
10,Cc1ccc(NC(=O)Nc2ccc(Cl)cc2)cc1-c1ccc(C(=O)Nc2ccncc2)cc1 [GSK1398472],99.9
11,Fc1ccc(-c2nn3cccc(F)c3c2-c2ccncc2)cc1 [GW475620],3
12,CC(C)c1ccc(O)cc1Nc1ccnc2ccc(C(F)(F)F)cc12 [GW482059],0
13,Fc1ccc(-c2nc3n(c2-c2ccncc2)CCS3)cc1 [GI98581],15
14,O=C(Nc1n[nH]c2cc(-c3ccsc3)ccc12)C1CC1 [SB-732932],56
15,Cc1cnc(N)c(/C=C/c2cncc(C(=O)NCCc3ccc(Cl)cc3Cl)c2)c1.Cl [GSK190937],99.6
16,CC(=O)c1c(C)c2cnc(Nc3ccc(N4CCNCC4)cn3)nc2n(C2CCCC2)c1=O,0
17,COc1ccc2cc(-c3nc(-c4ccccc4C(C)C)[nH]c3-c3ccncc3)ccc2c1 [SB-660566],0
18,CCc1ccc(-c2ccc3c(c2)-c2n[nH]cc2S(=O)(=O)N3C)cc1,7

# System: LATS1
# Details: concentration: 1 μM, replicates: in singlicate; n = 1
row,Structure (SMILES),%Inh [%]
1,COc1cccc(NC(=O)Nc2ccc(C)c(-c3ccc(C(=O)Nc4ccncc4)cc3)c2)c1 [GSK1398474],0
2,CS(=O)(=O)Cc1ccc(Nc2nccc(-c3c(-c4cccc(NC(=O)C5CCCCC5)c4)nn4ncccc34)n2)cc1 [GSK350559],0
3,COc1ccc(Nc2nccc(-c3ccc(NC(=O)c4cc5cc(F)ccc5[nH]4)cc3)n2)cc1 [GSK1229496],0
4,Cc1cccc2c(-c3ccncn3)c(-c3ccc(F)cc3)nn12 [GW515532],0
5,NS(=O)(=O)c1cccc(N/C=C2\C(=O)Nc3ccc(S(=O)(=O)Cc4c(Cl)cccc4Cl)cc32)c1 [GSK398099],41
6,O=C(Nc1n[nH]c2nc(-c3ccco3)c(Br)cc12)C1CCN(Cc2ccccc2)C1.O=C(O)[C@H](O)[C@@H](O)C(=O)O (stereo not drawn) [SB-742034],0
7,COc1ccc(-c2coc3ccc(-c4nnc(C)o4)cc23)cc1,0
8,O=c1cc(N2CCOCC2)nc2n(Cc3ccccc3F)ccn12 [GSK2297428],0
9,COC(=O)c1cccc(NC(=O)NC2CCN(c3ccnc(Nc4ccc(F)cc4)n3)C2)c1 (stereo not drawn) [GSK1379725],0
10,Cc1c(Cn2c(C)c(C)n3c(=O)cc(N4CCOCC4)nc23)cccc1C(F)(F)F [GSK2328680],86
11,CNC(=O)c1ccc(C)c(-n2c(C)cc(OCc3ccc(F)cc3F)c(Br)c2=O)c1,0
12,COc1ccc(Nc2nccc(N3CCC(NC(=O)c4cc5ccccc5s4)C3)n2)cc1 (stereo not drawn) [GSK1379738],0
13,CC(=O)c1cccc(NC(=O)NC2CCN(c3ccnc(Nc4ccc(F)cc4)n3)C2)c1 (stereo not drawn) [GSK1379710],0
14,O=C1NC(=O)C(c2ccc(Cl)cc2)=C1Nc1cccc(Cl)c1 [SB-317651],0
15,Cc1ccc(NC(=O)Nc2ccccc2F)cc1-c1ccc(C(=O)Nc2ccncc2)cc1 [GSK1398477],0
16,Cc1ccc(NC(=O)c2ccc(Cl)cc2)cc1-c1ccc(C(=O)Nc2ccncc2)cc1 [GSK1398467],0
17,Cc1ccccc1-c1cc(-c2c[nH]nc2-c2ccccn2)ccn1 [GW680061],0
18,CC[C@@H]1CO[C@H](C(=O)Nc2ccccc2)CN1c1cc(-c2ccc3c(N)n[nH]c3c2)nc(NC)n1 [GSK2376236],0

row,Structure (SMILES),%Inh [%]
1,COc1ccc(CSc2nnc(-c3ccc4ncsc4c3)o2)cc1C(F)(F)F,12
2,Cc1ccc(-c2nc(Nc3ccncc3)c3ccccc3n2)s1 [GSK189015],0
3,Cc1ccccc1Cn1ccn2c(=O)cc(N3CCOCC3)nc12 [GSK2269905],0
4,CS(=O)(=O)CCNCc1nc(-c2ccc3ncnc(Nc4ccc5c(cnn5Cc5ccccc5)c4)c3c2)cs1.Cl.Cl [GW569716],0
5,Cc1nccc(-c2c(-c3ccc(F)cc3)ncn2CCCN2CCOCC2)n1.Cl [SB-282975],0
6,Cn1cncc1C(=O)NC1CCN(c2ccnc(Nc3ccc(F)cc3)n2)C1 (stereo not drawn) [GSK1379717],25
7,CN1c2ccc(-c3ccc(C(N)=O)cc3)cc2-c2[nH]ncc2S1(=O)=O,9
8,CC(C)c1cc(-c2ccc3c(N)n[nH]c3c2)nc(N)n1 [GSK2250882],0
9,O=C(Nc1n[nH]c2nc(-c3cccs3)c(Br)cc12)C1CC1 [SB-735297],11
10,Cc1ccc(NC(=O)Nc2ccc(Cl)cc2)cc1-c1ccc(C(=O)Nc2ccncc2)cc1 [GSK1398472],2
11,Fc1ccc(-c2nn3cccc(F)c3c2-c2ccncc2)cc1 [GW475620],12
12,CC(C)c1ccc(O)cc1Nc1ccnc2ccc(C(F)(F)F)cc12 [GW482059],0
13,Fc1ccc(-c2nc3n(c2-c2ccncc2)CCS3)cc1 [GI98581],2
14,O=C(Nc1n[nH]c2cc(-c3ccsc3)ccc12)C1CC1 [SB-732932],2
15,Cc1cnc(N)c(/C=C/c2cncc(C(=O)NCCc3ccc(Cl)cc3Cl)c2)c1.Cl [GSK190937],0
16,CC(=O)c1c(C)c2cnc(Nc3ccc(N4CCNCC4)cn3)nc2n(C2CCCC2)c1=O,15
17,COc1ccc2cc(-c3nc(-c4ccccc4C(C)C)[nH]c3-c3ccncc3)ccc2c1 [SB-660566],0
18,CCc1ccc(-c2ccc3c(c2)-c2n[nH]cc2S(=O)(=O)N3C)cc1,0
